From the supplement of paper PMC10477191 come the findings set out here.

Molecules are shown by their SMILES. ± gives the standard deviation of the averaged measurements.

This assay relates to Drosophila virilis antennal basiconic sensillum AB4. Put plainly: odor-evoked OSN spike response (post minus pre-stimulus); higher = stronger neuronal excitation. As to conditions: odor dilution: 10^-4. Here is the method: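 Single sensillum recordings from antennal basiconic sensilla of D. virilis. A 500 ms pulse of odorant (10^-4 in mineral oil or DMSO) was delivered; the response is the change in spike frequency between the 1 s pre- and post-stimulus windows (spikes/s).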
Consider `C[C@H]1CCC[C@@]2(C)CCCC[C@]12O` [geosmin], for which the “odor-evoked OSN spike response” value was 102 ± 21 spikes/s.
